Bioassay records (PubChem BioAssay)
The list is not random: actives were taken first. Their share in the collection is about 3.6%.
BoNT-A LC inh2 = BoNT/A light chain protease inhibitors, primary screen, biochemical, flow cytometry, MLPCN library. Botulinum neurotoxin type A light chain protease (Clostridium botulinum A str. ATCC 3502). multiplex microsphere protease substrate cleavage. inhibition, % at 10 µM. 360,000 compounds, 0.17% hits. AID 588499, 2011; note: plate controls were buffer without enzyme for full effect and enzyme alone for no effect
MazEF act = activators of E. coli MazEF toxin-antitoxin RNase, primary screen, biochemical, fluorescence, uHTS; 350,000 compounds, 0.32% hits; FAM/BHQ RNA-DNA oligo cleavage fluorescence, 5 h; activation, % at 20 µM; in the data active = activation above about 50%
Bead autofluor = flagged as autofluorescent in microsphere protease counterscreen; compound autofluorescence counterscreen, microsphere flow cytometry; hits give high values; fluorescence intensity (concentration not given with the values); 360,000 compounds, 3.1% hits; AID 624483; in the data active = fluorescence intensity above about 16000; inconclusive = no clear call, values can overlap the other calls
BoNT F protease = BoNT/F light chain protease inhibitors, primary screen, biochemical, flow cytometry, MLPCN library; AID 588497, 2011; Multiplex microsphere protease cleavage assay; inhibition, % at 10 µM; Botulinum neurotoxin type F light chain protease (Clostridium botulinum); 360,000 compounds, 0.22% hits; in the data active = inhibition above about 35%, passing the limit was not always enough; inconclusive = no clear call, values can overlap the other calls; note: plate controls were buffer without enzyme for full effect and enzyme alone for no effect
Anthrax LF inh2 = Bacillus anthracis LF protease inhibitors, primary screen, biochemical, multiplex microsphere, MLPCN library; multiplex microsphere protease cleavage assay; inhibition, % at 10 µM; 360,000 compounds, 0.12% hits; note: plate controls were buffer without enzyme for full effect and enzyme alone for no effect
* marks the source's active call; other numbers are inactive results; ? = inconclusive; . = no result given. Cut-off read from the data, not from the text of the source, unless noted: active = inhibition above about 30%; inconclusive = no clear call, values can overlap the other calls; inactive = below that.

SMILES | BoNT-A LC inh2 | MazEF act | Bead autofluor | BoNT F protease | Anthrax LF inh2
COc1ccc(-n2c(O)c(/C=N/NS(=O)(=O)c3ccc(C)cc3)c3ccccc3c2=O)cc1OC | -1.9 | -7.0 | 4926 | -12.5 | 1.4
COc1ccc(Cl)cc1C(=O)O/N=C(\N)c1ccccn1 | -1.9 | 4.5 | 3904 | ? | 32.6*
COc1ccc(CSc2nc(C)cc(=O)[nH]2)cc1Br | 0.4 | -5.5 | 23006* | 2.5 | -0.3
Cc1cccc(OCc2nnc(NC(=O)Cc3cccs3)s2)c1 | 0.3 | 4.1 | 16333* | -2.5 | -1.5
CC12CC3CC(C)(C1)CC(C(=O)Nc1nn[nH]n1)(C3)C2 | ? | -3.8 | 19766* | 2.5 | -0.1
CCCN(CC(=O)Nc1ccccc1C)C(=O)CCCNC(=O)c1ccc(Cl)cc1 | 3.9 | -1.3 | 5159 | 0.0 | -3.4
COc1ccc(CCNS(=O)(=O)c2cccc(C)c2)cc1OC | -1.7 | -2.0 | 20544* | -4.1 | -1.6
O=C(Nc1ccon1)C(Sc1ccccc1)c1ccccc1 (centres undefined) | ? | -2.8 | 23273* | 0.7 | -3.2
CCCCN1C(=O)C(NC(=O)c2cccnc2)(C(F)(F)F)C2=C1CC(C)(C)CC2=O (centres undefined) | 1.6 | -1.6 | 23010* | 3.0 | -2.3
CC1(C)CC(=O)C2=C(C1)N(Cc1cccnc1)C(=O)C2(NC(=O)c1cccnc1)C(F)(F)F (centres undefined) | 0.3 | 3.4 | 9303 | -0.3 | 1.9
O=C(CSc1nnnn1-c1ccccc1)NCc1cccs1 | -0.5 | -4.0 | 16730* | -1.7 | 0.7
CN(C)c1ccc(/C=C(\C#N)C(=O)Nc2nc3c(s2)CCN(Cc2ccccc2)C3)cc1 | 15.8 | -268.0 | 10915 | 57.5* | 7.8
Oc1ccc(C=Nc2cccc3ccccc23)c(O)c1 | 0.8 | -3.2 | 3199 | 7.2 | 7.2
Fc1ccc(NC(=S)NNc2ncc(C(F)(F)F)cc2Cl)c(F)c1 | -0.8 | 0.7 | 4979 | -4.3 | -0.5
COc1cc(OC)cc(C(=O)NN2CCCCC2)c1 | -4.1 | 2.5 | 25088* | -5.7 | -0.6
Cc1ccsc1C(=O)OC(C)C(=O)NC1CCCCC1C (centres undefined) | 3.6 | 1.3 | ? | 13.7 | 1.4
COc1ccc(C(=O)Nc2nc3cc(OC)c(OC)cc3c(=O)[nH]2)cc1 | -3.4 | 33.8 | 25582* | -5.1 | -2.4
COc1ccc(S(=O)(=O)NCc2ccncc2)cc1OC | -2.1 | 4.7 | 23943* | -1.8 | 0.2
COc1ccc(-n2nnnc2C(c2cccc(OC)c2OC)N2CCN(C/C=C/c3ccccc3)CC2)cc1 (centres undefined) | -0.4 | . | 4880 | 4.2 | 6.9
CC(C)(C)CNC(=O)c1cccc2c1C(=O)c1ccc(-c3cc4ccccc4o3)cc1S2(=O)=O | 0.8 | -97.8 | 2809 | 4.1 | -1.2
COc1cccc(-c2nc(CS(=O)(=O)CC(=O)NCCC(C)C)c(C)o2)c1 | 0.4 | -11.0 | 6128 | -1.6 | -6.6
COc1cccc2c1OC[C@@H](CO)[C@H]2N(C)C(=O)Nc1ccc(Cl)cc1Cl | -6.7 | -3.2 | 17819* | -9.6 | -1.0
Cc1ccc(S(=O)(=O)N2CCCC2)cc1C(=O)Nc1ccc(-n2cnnn2)cc1 | -2.2 | 9.2 | 6874 | -8.1 | 2.6
CCC(C)c1ccc(NC(=O)NCCN2CCCCC2)cc1 (centres undefined) | 1.6 | 15.9 | 4150 | ? | -0.4
O=C(COc1ccccc1)Nc1nnc(S(=O)(=O)N2CCCCCC2)s1 | 1.0 | 4.8 | 4269 | 5.8 | -1.4
SMILES | BoNT-A LC inh2 | MazEF act | Bead autofluor | BoNT F protease | Anthrax LF inh2
O=C(c1ccc2c(=O)n(Cc3ccc(Cl)cc3)c(=S)[nH]c2c1)N1CCOCC1 | 1.2 | -0.2 | 5054 | 2.0 | -4.2
O=C(Nc1ccccc1)c1cc(C2COCCN2C(=O)C2CC2)on1 (centres undefined) | -0.3 | . | 3970 | -2.5 | 3.4
CC(C)OCCCn1c(-c2ccc(Br)cc2)c[nH]c1=S | -0.2 | -7.6 | 3234 | 2.0 | 4.4
CSc1ccccc1C(=O)NCC1CCCO1 (centres undefined) | 4.8 | 0.9 | 18506* | 8.9 | -2.4
CC(C)C(c1nnnn1C1CCCC1)N(C)C1CCCCC1 (centres undefined) | ? | -3.1 | 20923* | -3.6 | -0.2
COc1ccc(CC(=O)N2CCNC2=O)cc1 | 2.0 | 3.4 | 19689* | 2.0 | -1.9
CC1Oc2ccccc2N(CC(=O)NC2CC2)C1=O (centres undefined) | 0.8 | 0.4 | 3023 | -1.5 | -3.8
CC(C)N1CCCC(C)(C(=O)Nc2cccc(Oc3ccccc3)c2)C1 (centres undefined) | -0.1 | . | 3895 | -1.1 | -5.5
Cc1ccc2c(c1)N(CC(=O)Nc1nccs1)C(=O)CO2 | 2.5 | 1.2 | 5851 | 5.3 | -4.6
CN(C)C(=O)CSc1nnc(C23CC4CC(CC(C4)C2)C3)o1 | ? | 0.5 | 22684* | -0.6 | -11.9
COc1cc(N=Nc2ccc(Br)cc2)cc(C=O)c1O | -0.7 | -20.3 | 3692 | -21.7 | -7.4
CCCCOC(=O)C1=C(C)Nc2ncnn2C1c1ccc(OC)c(OC)c1OC (centres undefined) | -1.8 | -1.0 | 23980* | -3.1 | -2.4
COc1cccc(Cn2c(=S)[nH]c3ccc(N4CCOCC4)cc3c2=O)c1 | -3.0 | 6.2 | 20640* | -2.6 | -0.7
CCOC(=O)N1CCC(NC(=O)c2cc(-c3ccc(OC)cc3)nc3ccccc23)CC1 | -0.9 | 4.6 | 5309 | -1.1 | 0.6
CCCN1C2CCCC1CC(NC(=O)c1ccccc1Br)C2 (centres undefined) | -2.1 | 6.4 | 3553 | -2.6 | -10.3
O=C1C(=Cc2cccn2-c2ccccc2)C(=O)c2ccccc21 | 2.8 | 241.8* | 8473 | 6.6 | 0.7
Cc1noc(C)c1COc1cccc(C(=O)OC(C)C(=O)Nc2ccc3c(c2)OCO3)c1 (centres undefined) | 3.8 | -8.0 | 19670* | -0.3 | -0.1
Cc1ccc(SCc2[nH]nc3c2C(c2ccc(C)o2)C(C#N)=C(N)O3)cc1 (centres undefined) | -0.1 | -1.6 | 19530* | -3.5 | -5.1
O=C(NCc1cccs1)c1ccc(Cl)s1 | -2.1 | 5.3 | 24555* | -4.3 | -0.6
CC(C)CNC(=O)c1cc2nc(C3CC3)cc(C(F)(F)F)n2n1 | 1.0 | 1.7 | 3223 | -24.8 | -2.3
COC(=O)Cn1c2nc3ccccc3nc2c2cccc(C)c21 | 10.8 | -2.4 | 3033 | 8.4 | 2.3
CC(=O)c1cccc(NC(=O)CSCc2ccccc2)c1 | 0.2 | -1.3 | 16402* | -2.7 | 0.0
CCOC(=O)CC(=O)CSc1ccc2nnc(-c3cccc(F)c3)n2n1 | ? | -2.6 | 16650* | -3.5 | 1.5
O=C(Nc1cccnc1Cl)C1=NN(c2ccccc2)C(=O)CC1 | -1.5 | -0.2 | 4030 | 1.7 | -2.9
C=CCN1C(=O)CSC1=Nc1ccc(NC(C)=O)cc1 | 2.0 | 4.5 | 4120 | 4.1 | 0.9
